A short description of test [1]: blockers of polyQ-driven CASP3 activation – cell-based (AID 1583). To be noted: polyglutamine-induced caspase-3 activation, cell assay; stronger effect = higher value;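 tested at 10 µM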.
Test [2] is described as follows: yeast 75Q aggregation reduction – 75Q-TubU reporter (AID 1593). The note with it: Yeast 75Q polyglutamine aggregation reporter.
Test [3] in a line: restoration of touch response, mutant HTT neurons – whole organism, C. elegans mechanosensory neurons, N-terminal huntingtin (AID 1599). The note with it: C. elegans polyQ-huntingtin mechanosensory neurons, stronger effect = higher value.
A short description of test [4]: blockers of cytochrome c efflux from mitochondria – biochemical, purified mitochondria (AID 1603).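 Further: mouse liver mitochondria challenged with calcium chloride; signal normalized to the plate average as 100%.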 The note with it: stronger effect = lower value.
Test [5] in a line: polyglutamine aggregate formation blockers (AID 1604). To be noted: polyglutamine-induced protein aggregation inhibition assay; stronger effect = higher value; tested at 2.5 µM.
Test [6] in a line: glutamate transport activators, MN-1 cells, MN-1 cell line (AID 1612).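 Further: tested at 1 µM final; 0% = mean of DMSO vehicle wells on each plate; positive means more glutamate uptake than control and negative means less.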 The note with it: MN-1 motor neuron cells, stronger effect = higher value.
Test [7] can be described thus: GFP-Q80 aggregate reduction, neuronal-like cells, cell-based, NGF-treated PC12, GFPQ80 (AID 1614).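 Further: lower means fewer inclusions and 0 means no inclusions at all.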 To be noted: PC12 NGF-treated GFP-polyQ80 inclusion reduction.
Test [8] is described as follows: 75Q-TubH aggregate inhibition, S. cerevisiae, yeast (AID 1616). The note with it: S. cerevisiae 75Q-TubH polyglutamine aggregation suppression; stronger effect = higher value.
Test [9] can be described thus: P. berghei load reduction in hepatocytes – cell-based, HepG2, luciferase luminescence, HepG2 viability, primary screen (AID 624349; in the data active means parasite load remaining mostly below about 12%, no sharp cut-off; inactive means mostly above about 10%;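 further: 100% = mean of DMSO negative control wells on the same plate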). The note with it: P. berghei liver stage in HepG2, luciferase luminescence, concentration not given here; parasite load remaining: stronger effect = lower value; viability: measured here: HepG2 viability without parasites.
The nature of test [10]: EMT-state selective cytotoxicity in co-culture – imaging, PC-3E GFP, TEM4-18 mCherry, primary screen (AID 1345086;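 active means compounds killing one labelled cell type while sparing the other, by normalised counts and ratio limits, not self-fluorescent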;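 on all read-outs here: cells exposed to compound for 72 h before imaging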;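 on red/green cell ratio (normalised): normalised mesenchymal count divided by normalised epithelial count so high means epithelial killing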). To be noted: PC-3E GFP / TEM4-18 mCherry co-culture, imaging cell counts, at 1 µM; for red/green cell ratio (normalised): actives lie on both sides, counts scaled to control wells, 1 = unselective.
A short description of test [11]: viability loss in pontine glioma line – cell-based, JHH-DIPG-1, MIPE4.0, CellTiter-Glo, qHTS, dose response (AID 1347062; cut-off not given, nearly all actives have AC50 up to about 27 µM). To be noted: JHH-DIPG-1 viability, CellTiter-Glo ATP luminescence. Background: Cellular ATP, detected with luciferase, serves as a proxy for viable cell number.
A short description of test [12]: viability loss in pontine glioma line – cell-based, SU-DIPG-IV, MIPE4.0, CellTiter-Glo, qHTS, dose response (AID 1347063; cut-off not given, nearly all actives have AC50 up to about 30 µM;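 further: compound exposure lasted 48 hours before the viability readout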). The note with it: CellTiter-Glo ATP luminescence.
A short description of test [13]: growth inhibition of DIPG cells – cell-based, MIPE4.0 library, CellTiter-Glo luminescence, qHTS (AID 1347066; cut-off not given, nearly all actives have AC50 up to about 30 µM;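 further: cells exposed to compound for 48 hours before readout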). To be noted: SU-DIPG-VI viability, CellTiter-Glo ATP luminescence.
A short description of test [14]: viability loss with induced miR-34 in A549 – imaging, A549 dox-inducible miR-34, nuclei and caspase counts, primary screen (AID 1347080;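 active means compounds whose cell count with miR-34 switched on is under 0.7 times the count with it off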). To be noted: A549 miR-34 inducible, Hoechst nuclei count, 48 h.
A short description of test [15]: MELAS cybrid and Rieske KO viability enhancers – cell-based, MELAS cybrids, Rieske KO mouse fibroblasts, CellTiter-Glo, primary screen (AID 1508586;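 active means mean z-score across replicates of 1.96 or higher in either the MELAS or the Rieske mutant cell line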;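 further: z relative to plate mean and SD of compound and empty wells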). To be noted: low glucose.
Test [16] in a line: viability loss in pontine glioma line – cell-based, SU-DIPG-XVII, MIPE5.0, CellTiter-Glo, qHTS, dose response (AID 1347060).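 On AC50: cells exposed to compound for 48 hours before viability readout.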 To be noted: CellTiter-Glo ATP luminescence.
The nature of test [17]: viability loss in pontine glioma line – cell-based, SU-DIPG-XIII, MIPE5.0, CellTiter-Glo, qHTS, dose response (AID 1347064; cut-off not given, nearly all actives have AC50 up to about 23 µM;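 further: cells exposed to compound for 48 hours before the viability read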). The note with it: CellTiter-Glo ATP luminescence.
Test [18] is described as follows: viability loss in pontine glioma line – cell-based, SU-DIPG-XXV, MIPE5.0, CellTiter-Glo, qHTS, dose response (AID 1347065).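 Further: cells exposed to compound for 48 hours before ATP readout.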 To be noted: CellTiter-Glo ATP luminescence.
Test [19] is described as follows: JHH-DIPG-1 glioma cell viability, MIPE5.0 library, CellTiter-Glo luminescence, qHTS (AID 1347067).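 Further: cells exposed to compound for 48 hours before readout.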 The note with it: JHH-DIPG-1 glioma viability, CellTiter-Glo ATP luminescence.
Test [20] is described as follows: growth inhibition of DIPG cells – cell-based, MIPE5.0 library, qHTS (AID 1347068; cut-off not given, nearly all actives have IC50 up to about 30 µM;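 on IC50: cells exposed to compound for 48 hours before viability readout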). The note with it: SU-DIPG-XXV viability.
Test [21] in a line: galactose survival enhancers in mitochondrial complex I cybrids – cell-based, galactose medium, ATP luminescence, primary screen (AID 1645843;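 active means z-score of at least 1.8 in each of two replicates, scored against plate mean and spread of sample wells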;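 further: positive z means more ATP and so rescue of galactose-driven cybrid death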). To be noted: complex I mutant cybrid cells, 72 h, stronger effect = higher value.
Test [22] in a line: viability loss in pontine glioma line – cell-based, SU-DIPG-XIII, MIPE4.0, CellTiter-Glo, qHTS, dose response (AID 1347061; cut-off not given, nearly all actives have AC50 up to about 37 µM;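 further: cells exposed to compound for 48 hours before readout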). To be noted: CellTiter-Glo ATP luminescence.
Setting [23] is: measured here: epithelial PC-3E GFP cell survival.
The mark [24] stands for this setting: measured here: mesenchymal TEM4-18 mCherry cell survival.
Setting [25] is: stronger effect = lower value, cell number ratio, induced over uninduced.
The mark [26] stands for this setting: measured here: relative caspase fold change +Dox/-Dox.
The mark [27] stands for this setting: measured here: total cells with miR-34 induction, stronger effect = lower value.
[28] abbreviates: measured here: total cells without miR-34 induction.
[29] abbreviates: MELAS cybrid survival, CellTiter-Glo 48 h, stronger effect = higher value.
The mark [30] stands for this setting: Rieske KO mouse fibroblast survival, CellTiter-Glo 72 h.

Values joined by “and” are separate entries in the source; they are usually repeats but may differ in a detail not shown here. Equal values may be shown once. Results filed as inconclusive are left out. For part of these data: Measured potencies and affinities stand elsewhere. Active and inactive are the calls of the source. Unless noted, cut-off not given; nearly all actives show AC50 up to about 26 µM.

Take `COc1ccc(C2Sc3ccccc3N(CCN(C)C)C(=O)C2OC(C)=O)cc1` (configuration not stated): the inhibition in test [1] turned out to be 5.24%. In addition, the score in test [2] came out at 1.09. In test [3], this molecule came in with a rescue above control of -7.88. The cytochrome c release ratio in test [4] was 1.1. The molecule further gave an inhibition of aggregation in [5] of 45.9%. Also, the glutamate uptake change in test [6] is 4.81%. Besides, the inclusion score in test [7] was found to be 2. Moreover, the aggregation suppression score in [8] came out at 0.716. In addition, the parasite load remaining in test [9] was 163% (inactive) and 58.1% (inactive). Further, the viability in test [9] was 88.6% and 96.1%. Moreover, the red/green cell ratio (normalised) in [10] was 1.25 (inactive). In addition, the normalised cell number was determined as 0.98 in test [10] (setting [23]) and 1.22 in [10] (setting [24]). The call in test [11], in [12] and in test [13] was inactive. The fold change in [14] (setting [25]) was 0.937 (inactive) and 0.887 (inactive); in test [14] (setting [26]), 0.646 and 4.46. For the same molecule, the cell count is 7800 and 11500 in test [14] (setting [27]); 8320 and 13000 in [14] (setting [28]). Further, the z-score is -0.332 (inactive) in test [15] (setting [29]) and -0.2 in test [15] (setting [30]).

With `CO/N=C(/C(=O)N[C@@H]1C(=O)N2C(C(=O)OCSC(=O)c3ccco3)=CCS[C@H]12)c1csc(N)n1`, in [10], the red/green cell ratio (normalised) was 0.72 (inactive). The normalised cell number came to 1.31 in test [10] (setting [23]) and 0.94 in [10] (setting [24]). In addition, the fold change in [14] (setting [25]) was 0.907 (inactive); in test [14] (setting [26]) it was 0.846. Further, the cell count in test [14] (setting [27]) stood at 8470; in test [14] (setting [28]) it was 9350.

On to `CC[C@]1(O)CC2CN(CCc3c([nH]c4ccccc34)[C@@](C(=O)OC)(c3cc4c(cc3OC)N(C)[C@H]3[C@@](O)(C(=O)OC)[C@H](OC(C)=O)[C@]5(CC)C=CCN6CC[C@]43[C@@H]65)C2)C1` (some centres not stated), for which the parasite load remaining in test [9] is 45.7% (inactive) and 54.9% (inactive). Further, the viability in test [9] is 113% and 91%. In addition, the red/green cell ratio (normalised) in test [10] was 1.24 (inactive). Moreover, the normalised cell number in [10] (setting [23]) was 0.16; in [10] (setting [24]), 0.2. In addition, the AC50 in [16] was 20.9 nM (active); in test [17], 83.3 nM (active); in [18], 14.8 nM (active); in test [19], 46.8 nM (active). Also, in test [20], the IC50 is 3320 nM (active). Moreover, the fold change is 1.13 (inactive) and 1.04 (inactive) in test [14] (setting [25]); 2.66 and 1.23 in test [14] (setting [26]). In addition, the cell count in test [14] (setting [27]) is 1730 and 1930; in test [14] (setting [28]), 1530 and 1860. Also, the z-score in [15] (setting [29]) is -2.11 (inactive); in test [15] (setting [30]), 1.21; in [21], -1.85 (inactive).

For the molecule `CC(=O)NC(CS)C(=O)O` (configuration not stated), the red/green cell ratio (normalised) in test [10] was 1.09 (inactive). The normalised cell number in test [10] (setting [23]) was determined as 1.24; in test [10] (setting [24]), 1.36. For the same molecule, the result in [16], in [22], in test [11], in [12], in test [18] and in test [13] was inactive. Moreover, the result in test [19] and in test [20] was inactive.

What is called inhibition is the percentage by which the read-out fell short of the control. Broadly, the viability is a read-out of living cells in per cent, often relative to untreated cells. The term AC50 denotes the concentration at which the activity in the assay is half-maximal. For orientation: IC50 means the midpoint of a concentration-inhibition curve.

Source of the values: PubChem BioAssay.
